Compounds with a hit are over-represented: about 18% of the library has one in this group of screens.
CtBP-E1A blk – CtBP/E1A binding inhibition; AID 651724; AlphaScreen GST-E1A/His-CtBP binding, 1536-well; active compounds read low; activity change, % (concentration not given with the values); actives 0.49% (n = 340,000); in the data active means activity change below about -65%; inconclusive means mostly about -30% to -63%
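GST-E1A and His-tagged CtBP (125 nM each as 5X stock) were preincubated with pin-transferred compound for 2 h at 37 °C in the dark, then glutathione donor and nickel acceptor beads were added for 1 h before AlphaScreen reading.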
IL-1B inflam inh – inflammasome signaling inhibition, IL-1 beta readout. THP-1 LPS/ATP IL-1B secretion, AlphaLISA, 16 h; active compounds read low. activity change, % at 57.5 µM. actives 4.7% (n = 360,000); in the data active means activity change below about -50%; inconclusive means mostly about -30% to -49%
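THP-1 cells pretreated 1 hr with compounds (up to 57.5 uM final), then stimulated with LPS (250 ng/mL final) plus ATP (1.25 mM final); secreted IL-1B measured by AlphaLISA after 16 hr, decreased signal indicating inhibition.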
TDP1 cell CPT – growth inhibition of DT40 Tdp1-/-;hTDP1 cells with camptothecin (screen for TDP1 inhibitors); actives 12% (n = 420,000); chicken DT40 Tdp1-/-;hTDP1 cells + 20 nM CPT, ATP luminescence, 48 h; Potency, µM (top dose mostly 46.2 µM), inactives show at the highest dose activity change, negative = growth inhibition, most hits filed as inhibitors; further: potency means the concentration at half of the fitted maximal effect; nearly all actives have a fitted effect of over 55% in size
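Cell growth measured by CellTiter-Glo luminescence after a minimum 48 h, 37 C compound exposure with 20 nM CPT in Tdp1-knockout DT40 cells stably expressing hTDP1, seeded 400/well; qHTS titration format.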
TDP1 cell noCPT – qHTS for Inhibitors of human tyrosyl-DNA phosphodiesterase 1 (TDP1): qHTS in cells in absence of CPT; DT40 Tdp1-/- hTDP1 cells, no CPT, ATP luminescence, 48 h; Potency, µM (top dose mostly 46.2 µM), for inactives: top-dose activity change, negative = growth inhibition, hits mostly inhibitors; actives 15% (n = 420,000); further: potency means the concentration at half of the fitted maximal effect; nearly all actives have a fitted effect of over 55% in size
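Chicken DT40 Tdp1-/- cells stably complemented with human TDP1 were seeded at 400 cells/well with DMSO in place of 20 nM camptothecin. After compound pinning, cells grew at least 48 hr at 37 °C; viability read by CellTiter-Glo luminescence.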
Six1-Eya2 blk – blocks human Six1 binding to Eya2 | AID 651725 | AlphaScreen GST-Six1/His-Eya2 binding, biochemical; active compounds read low | actives 0.56% (n = 360,000) | activity change, % (no concentration beside the values) | Q15475+O00167; in the data active means activity change below about -65%; inconclusive means mostly about -30% to -63%
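Six1/Eya2 binding was read as AlphaScreen signal after compounds were pinned into GST-Six1 plus His-tagged Eya2 (5X stock 250/500 nM) in pH 8.0 Tris/NaCl/TCEP buffer, beads added, then incubated 1 h, 37 C, dark.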
TDP1 block – inhibitors of human tyrosyl-DNA phosphodiesterase TDP1; Q9NUW8; recombinant TDP1, AlphaScreen DNA substrate cleavage; Potency, µM (titrated, usually from 130 µM), for the others: top-dose activity change, negative = inhibition, usual class: inhibitors; actives 0.28% (n = 350,000); AID 485290; further: potency means the concentration at half of the fitted maximal effect; nearly all actives have a fitted effect of over 40% in size
Target sequence (Q9NUW8 whole entry, looked up): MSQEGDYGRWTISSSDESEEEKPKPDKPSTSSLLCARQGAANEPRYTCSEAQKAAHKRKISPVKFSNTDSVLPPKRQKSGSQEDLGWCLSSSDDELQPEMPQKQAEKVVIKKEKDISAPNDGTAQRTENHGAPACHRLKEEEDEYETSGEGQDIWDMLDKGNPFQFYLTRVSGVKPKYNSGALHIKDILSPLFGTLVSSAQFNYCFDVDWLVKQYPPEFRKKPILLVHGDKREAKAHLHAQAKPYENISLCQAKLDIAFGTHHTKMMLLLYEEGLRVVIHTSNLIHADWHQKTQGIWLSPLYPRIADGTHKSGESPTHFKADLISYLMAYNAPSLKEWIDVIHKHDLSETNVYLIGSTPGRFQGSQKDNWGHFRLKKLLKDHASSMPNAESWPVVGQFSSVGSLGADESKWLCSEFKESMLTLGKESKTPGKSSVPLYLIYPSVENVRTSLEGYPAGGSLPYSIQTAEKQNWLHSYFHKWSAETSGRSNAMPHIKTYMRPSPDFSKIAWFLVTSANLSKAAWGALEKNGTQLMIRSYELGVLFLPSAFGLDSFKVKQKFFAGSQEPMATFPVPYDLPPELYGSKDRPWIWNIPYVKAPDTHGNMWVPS
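Enzyme-compound mixtures sat 15 min at room temperature, followed by a 5 min reaction with 15 nM final substrate and 10 min with AlphaScreen beads. Recombinant human Tdp1 was used at 1 nM final.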
* marks the source's active call; other numbers are inactive results; [ ] = remark or other dose. Unless noted, the call rests on the fitted dose curve; in most records, active means well fitted curve in the direction sought with a large enough effect; inconclusive means small, poorly fitted or top-dose-only effect, or another doubt; inactive means no such curve, though single readings can be large; an effect the other way counts as inactive or inconclusive. On the % scale 0 is the no-effect control and ±100 the full control effect.

`Cc1nc2cc(-c3cccc(Cl)c3)nn2c(N2CCN(C(=O)c3ccco3)CC2)c1C` gave TDP1 block 4.2%.
For O=C(NCCc1ccccc1)c1cccc(NC(=O)C2CC2)c1 the results were CtBP-E1A blk -6.1, IL-1B inflam inh 0.1, TDP1 cell CPT 6.6%, TDP1 cell noCPT -5.4% and Six1-Eya2 blk 1.0.
Screening Cc1cc(C)cc(SCc2noc(C(=O)NCCN(C)C)c2C(=O)NCCN(C)C)c1 returned CtBP-E1A blk -0.1, IL-1B inflam inh -15.6, TDP1 cell CPT inconclusive, TDP1 cell noCPT 14.6µM* and Six1-Eya2 blk 3.9.
For COCCn1c(SCC(=O)NC(=O)NCc2ccccc2)nc2ccccc2c1=O the results were CtBP-E1A blk -17.6, IL-1B inflam inh -17.0, TDP1 cell CPT -12.1%, TDP1 cell noCPT 8.4%, Six1-Eya2 blk 2.4 and TDP1 block 0.7%.
Screening FC(F)(F)c1nnc(-c2ccccc2)nc1N1CCCC1 returned CtBP-E1A blk -3.2, IL-1B inflam inh -8.2, TDP1 cell CPT -3.0%, TDP1 cell noCPT 1.0%, Six1-Eya2 blk 2.8 and TDP1 block 1.8%.
Cc1ccc(C(c2nnnn2C(C)(C)C)N2CCN(C3CCCC3)CC2)cc1 (stereo not given) was read as CtBP-E1A blk 0.2, IL-1B inflam inh 5.5, TDP1 cell CPT -25.4%, TDP1 cell noCPT inconclusive, Six1-Eya2 blk 26.7 and TDP1 block 2.4%.
Screening CCCCCCCCN1C(=O)[C@H](CC(=O)N2CCCC2)C[C@@]2(C(=O)OCC)CCCC=C12 returned CtBP-E1A blk -22.7, IL-1B inflam inh inconclusive, TDP1 cell CPT 8.2µM*, TDP1 cell noCPT 8.2µM* and Six1-Eya2 blk 11.6.
Cc1ccccc1NC(=O)c1cccc(OCc2c(C)noc2C)c1 was read as CtBP-E1A blk 5.4, IL-1B inflam inh inconclusive, TDP1 cell CPT -17.6%, TDP1 cell noCPT -18.3%, Six1-Eya2 blk 6.3 and TDP1 block -0.9%.
Screening Cc1ccc(C(=O)/C=C/c2c[nH]c3ccccc23)cc1 returned CtBP-E1A blk 4.3, IL-1B inflam inh -13.9, TDP1 cell CPT -8.6%, TDP1 cell noCPT -18.0%, Six1-Eya2 blk 0.6 and TDP1 block 3.4%.
Screening Cc1cc2ccccn2c1C(=O)Nc1cccc(Cl)c1 returned CtBP-E1A blk 0.0, IL-1B inflam inh 0.0, TDP1 cell CPT -6.7%, TDP1 cell noCPT inconclusive, Six1-Eya2 blk 5.1 and TDP1 block -1.6%.
`CC(=O)N1CCc2c(sc3c2c(=O)n(CCc2ccccc2)c(=O)n3Cc2cccc(C)c2)C1` gave TDP1 cell CPT 14.6µM*, TDP1 cell noCPT 16.4µM* and TDP1 block -2.9%.
O=C1CC(C(F)(F)C(F)(F)C(F)(F)F)=Nc2ccccc2N1 was read as CtBP-E1A blk 6.4, IL-1B inflam inh -21.6, TDP1 cell CPT -1.9%, TDP1 cell noCPT -20.3%, Six1-Eya2 blk 1.9 and TDP1 block 3.3%.
COc1cccc(Cn2c(=O)cc(C)c3c(C)nn(-c4ccc(C)cc4)c32)c1 was read as TDP1 cell CPT 20.6µM*, TDP1 cell noCPT 18.4µM* and TDP1 block 4.5%.
COc1ccc(C2/C=C\CN(C(=O)C3CCCC3)C(C)C(=O)N2Cc2ccc(F)cc2)cc1 (stereo not given) was read as TDP1 block 8.5%.
c1ccc(CN2CCC(CNc3ncnc4ccccc34)C2)cc1 (stereo not given) was read as CtBP-E1A blk 0.5, IL-1B inflam inh -11.3, TDP1 cell CPT 20.6µM*, TDP1 cell noCPT 10.3µM* and Six1-Eya2 blk 3.5.

Screening data (PubChem)
